From PubChem BioAssay AID1159580 (chemical genetic matrix, 2015)
Out of some 5,500 compounds screened, about 2,000 (36%) were called active. Roughly 18% stayed inconclusive and do not appear here. Cut-off read from the data, not from the text of the source: active = normalized growth mostly below about 0.91 (no sharp cut-off); inconclusive = no clear call, values can overlap the other calls; inactive = mostly above about 0.92. The list shows a part of the results.

Assay: chemical genetic growth profiling, strain panel (AID 1159580);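 note: tested at 20 µM; growth read once vehicle control cultures reached saturation at 30 °C; 1 = growth at the plate median or of vehicle wells; lower values mean less growth of the strain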
Conditions: growth OD

Measured: normalized growth

CC1(C)C(=O)C=C[C@@]2(C)C1C[C@@H](O)[C@]1(C)C2CC[C@@]2(C)[C@H](c3ccoc3)OC(=O)[C@H]3O[C@]321 (stereo partly specified)
inactive: S. cerevisiae deletion strains, locus YJR066W, strain TOR1, active compounds read low 0.938 | S. cerevisiae deletion strains, locus YKL009W, strain mrt4, active compounds read low 0.95 | S. cerevisiae deletion strains, locus YKL068W, active compounds read low 0.973 | S. cerevisiae deletion strains, locus YKL085W, strain MDH1 (second series), active compounds read low 0.973 | S. cerevisiae deletion strains, locus YKL085W, strain MDH1, active compounds read low 0.973 | S. cerevisiae deletion strains, locus YKL160W, strain elf1, active compounds read low 1 | S. cerevisiae deletion strains, locus YKL190W, strain CNB1, active compounds read low 0.983 | S. cerevisiae deletion strains, locus YKR001C, strain vps1, active compounds read low 0.963 | S. cerevisiae deletion strains, locus YKR026C, strain gcn3, active compounds read low 0.995 | S. cerevisiae deletion strains, locus YKR091W, strain srl3, active compounds read low 0.989 | S. cerevisiae deletion strains, locus YLL001W, strain dnm1, active compounds read low 1.01 | S. cerevisiae deletion strains, locus YLL026W, active compounds read low 1 | S. cerevisiae deletion strains, locus YLL041C, strain sdh2, active compounds read low 0.992 | S. cerevisiae deletion strains, locus YLR027C, strain aat2, active compounds read low 1.02 | S. cerevisiae deletion strains, locus YLR039C, strain RIC1, active compounds read low 0.972 | S. cerevisiae deletion strains, locus YLR058C, strain SHM2, active compounds read low 0.959 | S. cerevisiae deletion strains, locus YLR102C, strain apc9, active compounds read low 0.983 | S. cerevisiae deletion strains, locus YLR113W, strain HOG1, active compounds read low 0.991 | S. cerevisiae deletion strains, locus YLR221C, strain rsa3, active compounds read low 1 | S. cerevisiae deletion strains, locus YLR258W, strain gsy2, active compounds read low 1.03 | S. cerevisiae deletion strains, locus YLR262C, strain YPT6 (second series), active compounds read low 0.992 | S. cerevisiae deletion strains, locus YLR262C, strain YPT6, active compounds read low 0.962 | S. cerevisiae deletion strains, locus YLR268W, strain sec22, active compounds read low 0.952 | S. cerevisiae deletion strains, locus YLR320W, strain mms22, active compounds read low 1.01 | S. cerevisiae deletion strains, locus YLR330W, strain CHS5, active compounds read low 0.987 | S. cerevisiae deletion strains, locus YLR342W, strain FKS1 (second series), active compounds read low 1.02 | S. cerevisiae deletion strains, locus YLR342W, strain FKS1, active compounds read low 1.02 | S. cerevisiae deletion strains, locus YLR357W, strain rsc2, active compounds read low 0.965 | S. cerevisiae deletion strains, locus YLR370C, strain arc18, active compounds read low 0.996 | S. cerevisiae deletion strains, locus YLR371W, strain rom2, active compounds read low 0.99 | S. cerevisiae deletion strains, locus YLR384C, strain iki3, active compounds read low 1 | S. cerevisiae deletion strains, locus YLR418C, strain cdc73, active compounds read low 0.933 | S. cerevisiae deletion strains, locus YML016C, strain PPZ1, active compounds read low 0.98 | S. cerevisiae deletion strains, locus YML032C, strain rad52, active compounds read low 0.971 | S. cerevisiae deletion strains, locus YML120C, strain ndi1, active compounds read low 1 | S. cerevisiae deletion strains, locus YML124C, strain tub3, active compounds read low 0.989 | S. cerevisiae deletion strains, locus YMR058W, strain fet3, active compounds read low 0.996 | S. cerevisiae deletion strains, locus YMR078C, strain ctf18, active compounds read low 0.982 | S. cerevisiae deletion strains, locus YMR125W, strain sto1, active compounds read low 0.984 | S. cerevisiae deletion strains, locus YMR129W, active compounds read low 1.01 | S. cerevisiae deletion strains, locus YMR205C, strain PFK2, active compounds read low 0.999 | S. cerevisiae deletion strains, locus YMR223W, strain ubp8, active compounds read low 0.997 | S. cerevisiae deletion strains, locus YMR231W, strain pep5, active compounds read low 0.992 | S. cerevisiae deletion strains, locus YMR307W, strain GAS1, active compounds read low 0.954 | S. cerevisiae deletion strains, locus YNL067W, strain RPL9B, active compounds read low 1.01 | S. cerevisiae deletion strains, locus YNL071W, strain lat1, active compounds read low 1 | S. cerevisiae deletion strains, locus YNL183C, strain NPR1, active compounds read low 0.963 | S. cerevisiae deletion strains, locus YNL209W, strain ssb2, active compounds read low 1 | S. cerevisiae deletion strains, locus YNL233W, strain BNI4, active compounds read low 1.01 | S. cerevisiae deletion strains, locus YNL248C, strain rpa49, active compounds read low 0.917 | S. cerevisiae deletion strains, locus YNL250W, strain rad50, active compounds read low 1 | S. cerevisiae deletion strains, locus YNL271C, strain bni1, active compounds read low 0.984 | S. cerevisiae deletion strains, locus YNL298W, strain CLA4, active compounds read low 0.995 | S. cerevisiae deletion strains, locus YNL307C, strain MCK1, active compounds read low 0.989 | S. cerevisiae deletion strains, locus YNL322C, strain KRE1 (second series), active compounds read low 1.01 | S. cerevisiae deletion strains, locus YNR049C, strain mso1, active compounds read low 0.993 | S. cerevisiae deletion strains, locus YNR052C, strain pop2, active compounds read low 0.992 | S. cerevisiae deletion strains, locus YOL012C, strain htz1 0.797 | S. cerevisiae deletion strains, locus YOL147C, strain pex11, active compounds read low 0.997 | S. cerevisiae deletion strains, locus YOR001W, strain rrp6, active compounds read low 0.986 | S. cerevisiae deletion strains, locus YOR061W, strain CKA2, active compounds read low 0.952 | S. cerevisiae deletion strains, locus YOR069W, strain VPS5, active compounds read low 0.992 | S. cerevisiae deletion strains, locus YOR070C, strain gyp1, active compounds read low 1.03 | S. cerevisiae deletion strains, locus YOR080W, strain dia2, active compounds read low 1.01 | S. cerevisiae deletion strains, locus YOR083W, strain WHI5, active compounds read low 1 | S. cerevisiae deletion strains, locus YOR106W, strain vam3, active compounds read low 0.996 | S. cerevisiae deletion strains, locus YOR136W, strain idh2, active compounds read low 0.975 | S. cerevisiae deletion strains, locus YOR144C, strain elg1, active compounds read low 0.986 | S. cerevisiae deletion strains, locus YOR184W, strain ser1, active compounds read low 0.896 | S. cerevisiae deletion strains, locus YOR231W, strain MKK1, active compounds read low 0.954 | S. cerevisiae deletion strains, locus YOR265W, strain rbl2, active compounds read low 1.01 | S. cerevisiae deletion strains, locus YOR270C, strain vph1, active compounds read low 0.97 | S. cerevisiae deletion strains, locus YOR290C, strain snf2, active compounds read low 1 | S. cerevisiae deletion strains, locus YOR316C, strain cot1, active compounds read low 0.985 | S. cerevisiae deletion strains, locus YPL051W, strain arl3, active compounds read low 1.02 | S. cerevisiae deletion strains, locus YPL078C, strain atp4, active compounds read low 1 | S. cerevisiae deletion strains, locus YPL106C, strain sse1, active compounds read low 1.03 | S. cerevisiae deletion strains, locus YPL240C, strain hsp82, active compounds read low 1 | S. cerevisiae deletion strains, locus YPL241C, strain CIN2, active compounds read low 0.98 | S. cerevisiae deletion strains, locus YPL256C, strain CLN2, active compounds read low 0.945 | S. cerevisiae deletion strains, locus YPR119W, strain clb2, active compounds read low 0.985 | S. cerevisiae deletion strains, locus YPR141C, strain kar3, active compounds read low 0.985 | S. cerevisiae deletion strains, locus YPR163C, strain tif3, active compounds read low 0.98 | S. cerevisiae deletion strains, locus YPR167C, strain met16, active compounds read low 0.99 | S. cerevisiae deletion strains, strain wtn01, active compounds read low 0.96 | S. cerevisiae strains, strain wild type, active compounds read low 0.97
